Bioassay records deposited in PubChem by several laboratories.
This is a sample that favours compounds with a hit; in the whole collection about 5.6% have one here.
PfM18AAP inh = PfM18AAP enzyme inhibition; inhibition, % at 7.35 µM; 1.2% of 290,000 active; recombinant PfM18AAP, H-Glu-NHMec fluorogenic cleavage;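 active = inhibition above the campaign mean inhibition over all tested compounds plus 3 SD, cut at about 28% in these data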;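 also: 0% = plate median of test compound wells and 100% = 2 mM ZnCl2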
ALR inh = human ALR oxidase inhibition via reduced H2O2 | P55789 | inhibition, % (concentration not given with the values) | 3.8% of 290,000 active | purified ALR, DTT oxidation, H2O2 HRP-luminol luminescence;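 active = mean replicate inhibition above about 79%, with every replicate also reaching it, limit read from the data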
Target sequence (P55789 whole entry, looked up): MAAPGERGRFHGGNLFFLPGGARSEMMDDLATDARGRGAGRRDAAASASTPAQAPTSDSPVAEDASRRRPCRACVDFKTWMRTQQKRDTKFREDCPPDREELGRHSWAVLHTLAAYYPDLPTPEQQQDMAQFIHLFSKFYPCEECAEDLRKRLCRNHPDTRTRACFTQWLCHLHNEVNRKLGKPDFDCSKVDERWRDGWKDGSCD
PHOSPHO1 block = PHOSPHO1 (human) inhibition. recombinant PHOSPHO1, absorbance phosphatase assay. 1.1% of 290,000 active. inhibition, % at 13.3 µM. AID 1565. Q8TCT1; in the data active = inhibition above about 60%
Target sequence (Q8TCT1 whole entry, looked up): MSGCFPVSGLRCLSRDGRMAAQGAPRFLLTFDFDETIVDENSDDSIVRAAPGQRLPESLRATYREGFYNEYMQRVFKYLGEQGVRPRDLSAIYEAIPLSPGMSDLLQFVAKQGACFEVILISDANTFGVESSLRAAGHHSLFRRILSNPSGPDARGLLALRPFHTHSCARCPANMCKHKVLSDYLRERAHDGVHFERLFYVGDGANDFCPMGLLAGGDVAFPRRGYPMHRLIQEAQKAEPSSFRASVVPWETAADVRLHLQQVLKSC
PfGluPho inh = PfG6PD (Plasmodium falciparum) enzyme inhibition; PfGluPho enzyme, NADPH resazurin-diaphorase fluorescence; inhibition, % at 20 µM; 0.78% of 350,000 active;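 active = inhibition reaching at least a set limit at 20 µM in the primary screen, cut at about 59% in these data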;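 also: 0% = DMSO wells with substrate and 100% = DMSO wells lacking glucose-6-phosphate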
Cardio protect = protects H9c2 cardiomyocytes from peroxide injury; 0.63% of 360,000 active; H2O2 injury protection, ATPLite, 2 h; protection from H2O2 cell death, % at 20 µM;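 active = compounds giving at least 50% protection of heart cells from peroxide-induced death in the single-dose screen, raw or plate-pattern-corrected value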;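 also: 0% = DMSO wells with peroxide and 100% = DMSO wells without peroxide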
Numbers without * were called inactive; / = not tested or not shown.

SMILES | PfM18AAP inh | ALR inh | PHOSPHO1 block | PfGluPho inh | Cardio protect
CCC(C)N(C(=O)COC(=O)CSc1ccc(C)c(C)c1)C1CCS(=O)(=O)C1 (stereo unspecified) | / | -12 | / | -4 | 3
CC(=O)Nc1ccc(C2=NN(C)C(=NCc3ccccc3)SC2)cc1 | 9 | 99* | 2 | 12 | -13
Cc1cc(N)ccc1-c1cc2ccccc2oc1=O | 1 | 99* | 29 | -4 | 1
O=C(CNC(=O)c1ccccc1)N=Nc1c(O)[nH]c2ccc(Br)cc12 | -9 | -2 | -5 | -3 | 10
COc1ccc(NC(=O)c2sc3ncn(CC(=O)N4CCCCC4)c(=O)c3c2C)cc1OC | -4 | -9 | 14 | -6 | 6
COc1ccccc1/C=C1\NC(=S)N(CC2CCCO2)C1=O (stereo unspecified) | 2 | 17 | 97* | 0 | 9
O=C(CCc1ccc(CCC(=O)c2cccs2)s1)c1cccs1 | 2 | 92* | -8 | -5 | -17
CCCc1cc(-n2ccnc2C)n2c(nc3ccccc32)c1C#N | / | -9 | / | 4 | -2
O=C(O)c1ccc(N/N=C/c2cc3c(cc2[N+](=O)[O-])OCO3)cc1 | 28 | / | 24 | -4 | 3
N#CCC(=O)Nc1ccc(C(=O)OCC(=O)c2ccc3c(c2)OCO3)cc1 | / | 99* | / | -6 | -4
COc1cccc(CN(C)C(=O)CSCC(=O)Nc2cc(C)on2)c1OC | / | / | / | -14 | 4
Cn1ncc2c(=O)[nH]c(N)nc21 | / | / | / | -4 | 4
O=C(NNc1c2ccccc2nc2ccccc12)c1ccccc1Cl | 11 | -6 | 19 | -13 | 7
O=C(CSC1=NCCS1)c1ccc(Cl)cc1 | 0 | 98* | -115 | 6 | -6
COc1ccccc1NC(=O)CC(=O)CSc1nnc(-c2ccc(C)cc2)n1C | 1 | 33 | 88* | -14 | -6
CCc1c(C)nc2cc(-c3cc(OC)cc(OC)c3)nn2c1N1CCN(CCN2CCOCC2)CC1 | -10 | / | 2 | 9 | 91*
Cc1ccsc1C=C1C(=O)c2ccccc2C1=O | 20 | -4 | 22 | -7 | -2
COc1ccc(N=Cc2cc(Cl)ccc2O)cc1Cl | -4 | -7 | -16 | 3 | 72*
COc1ccc(OC)c2c1cc(C(=O)N[C@H](C(=O)N1CCC(C(=O)O)CC1)C(C)C)n2C | 8 | 20 | 25 | -15 | 5
COc1ccc2cc(C3=CCCCC3)ncc2c1 | / | -23 | / | 40 | -9
CC(C)(C)c1ccc(CC(=O)N2CCC2(C)C(=O)NS(=O)(=O)c2ccc(F)cc2F)cc1 (stereo unspecified) | / | / | / | / | -1
C/C=C(\C)C(=O)O[C@H](c1cc2ccc(=O)oc2cc1OC)[C@@H](O)C(C)(C)O | / | -6 | / | -11 | -3
COc1ccc(Cl)cc1NC(=O)CN(C)C(=O)Cn1c(=O)oc2ccccc21 | / | 30 | / | -12 | 0
CCOC(=O)/C(=C/c1c[nH]c2ccccc12)NC(C)=O | -6 | 97* | 36 | 9 | 0
Cc1ccc(Nc2nc(CSc3n[nH]c(N)n3)cs2)cc1 | 29* | 98* | 38 | 34 | -15
SMILES | PfM18AAP inh | ALR inh | PHOSPHO1 block | PfGluPho inh | Cardio protect
CN1CCN(C(=O)CCN2C(=O)/C(=C/c3ccc(F)cc3)SC2=S)CC1 | -5 | / | 40 | -17 | -2
O=C(N/N=C/c1ccc(O)c(O)c1)c1cccc(S(=O)(=O)N2CCCC2)c1 | / | 99* | / | -7 | 45
COc1ccc(Br)cc1/C=c1\sc2nc(-c3ccco3)nn2c1=O | / | 4 | -8 | 7 | 6
O=C(Nc1ccsc1C(=O)O)c1ccc(Cl)cc1 | -1 | 97* | 44 | 11 | -9
C=CCn1c(Cc2cccs2)nnc1SCC(=O)c1cccc(Br)c1 | -4 | / | 68* | 37 | 3
NC(=O)C1C(c2ccccc2)=C1c1ccccc1 | -10 | 97* | 3 | -1 | -6
Cc1ccc(-c2cc(-c3ccco3)c3c(N)c(C(=O)NN)oc3n2)cc1 | 4 | -7 | 12 | 14 | 30
CCOC(=O)Cc1csc(NC(=O)CSc2nc(=O)[nH]c3c2CCC3)n1 | / | -298 | / | -5 | 2
CC1CCN(C(=O)COC(=O)c2n[nH]c(=O)c3ccccc23)CC1 | / | -2 | / | -9 | 62*
COc1ccc(CCNC(=O)c2cc3c(C)nccc3[nH]c2=O)cc1OC | 0 | -15 | -25 | -4 | 76*
O=C(Nc1ccc(S(=O)(=O)N2CCCC2)cc1)c1cccs1 | -6 | 23 | 60* | -14 | 6
Cn1c(-c2ccc(Cl)cc2)cnc1NCc1cc2c(cc1[N+](=O)[O-])OCO2 | 14 | 26 | -8 | 14 | -4
Nc1nc2c(s1)COc1ccccc1-2 | 7 | / | 41 | 33 | -4
COc1cc(CNc2ccc(N3CCOCC3)cc2)ccc1OCC(=O)NC(C)(C)C | 5 | 99* | / | 18 | 4
COc1cc(C)ccc1S(=O)(=O)NC(=O)C1(C)CCN1C(=O)Cc1ccc(Cl)cc1Cl (stereo unspecified) | / | / | / | / | 5
CCOC(=O)Nc1ccc2c(c1)N(CCCN(C)C)c1ccccc1CC2 | 1 | 99* | -2 | -6 | -7
Cc1ccc(NC(=O)Nc2ccnc(-c3cccnc3)n2)cc1 | 3 | 2 | 43 | 2 | 78*
CCOC(=O)c1sc(N2C(=O)C(O)=C(C(=O)c3ccco3)C2c2ccccc2)nc1C (stereo unspecified) | 19 | / | / | / | /
Cc1ccc(-c2cc(-c3ccccc3[N+](=O)[O-])[nH]n2)c(O)c1 | 15 | 90* | 0 | 20 | -14
CCOC(=O)CSc1nnc(N)s1 | 10 | 4 | 90* | 3 | 4
COc1cccc(N2CCN(C(=S)NCc3ccco3)CC2)c1 | 14 | 87* | -62 | -7 | 10
COc1ccc(C(C2C(=O)CC(C)(C)CC2=O)C2C(=O)CC(C)(C)CC2=O)cc1COCC(F)(F)F | -1 | 99* | -15 | 10 | 2
O=[N+]([O-])c1ccc2nc[nH]c2c1 | / | / | / | -8 | 2
CCOC(=O)c1c(CN2CCN(C)CC2)n(-c2ccccc2)c2cc(Br)c(O)cc12 | 6 | 79* | 33 | 19 | -18
CCN(CC)CCCn1c2c(c(SCC(=O)Nc3ccc4c(c3)OCO4)nc1=O)CCC2 | / | 96* | / | -15 | 8
CCN(Cc1ccncc1)C(=O)c1cc(Br)cc(Br)c1O | 8 | 94* | 6 | 7 | 6
COc1cc(/C=N/NC(=O)c2cc3c(ccc4ccccc43)o2)cc(OC)c1O | 32* | -13 | 7 | / | 14
Cc1cc(C)cc(N(CC(=O)NCc2ccco2)S(=O)(=O)c2c(C)noc2C)c1 | 2 | 86* | 15 | 3 | 1
